Laboratory results reported in PubChem BioAssay.
Where “and” joins values, the source holds several entries; their conditions need not be identical. Identical values can stand only once. Results filed as inconclusive are left out. Calls of active or inactive are those of the source.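 Rule for the calls, unless noted: active = normalized viability below 100% at a tested concentration; inactive = the rest.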

Experiments:
[1] = Wnt pathway potentiators raising nuclear beta-catenin – imaging, WNT3A-conditioned medium, mouse C2C12, NPC library, primary screen (AID 1117326; in the data active = nuclear beta-catenin stimulation mostly above about 4.2%, no sharp cut-off; inactive = mostly below about 10%); details: stronger effect = higher value
[2] = stimulators of insulin release from INS-1E, primary screen, cell-based, 5 mM glucose, NPC library (AID 1117329;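 active = compound raises insulin release from rat beta cells at 5 mM glucose, no numeric limit stated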); details: rat INS-1E insulin secretion, at 10 µM, stronger effect = higher value
[3] = growth inhibition of GSK3B-pretreated HCT116 cells – cell-based, CellTiter-Glo, 0.2 to 20 µM (AID 1117336;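 active = compounds lowering colon cancer cell viability after pretreatment blocking the GSK3B kinase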); details: HCT116 viability after GSK3B inhibitor, at 20 µM, stronger effect = higher value
[4] = inhibition of endothelial tube formation, primary screen, imaging, VEGF stimulated, CD31 staining, tube area, NPC library (AID 1117340;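 active = compound that reduces growth-factor-driven endothelial tube area in a mixed cell culture, no cutoff stated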); details: VEGF-stimulated ADSC/ECFC co-culture, at 10 µM, stronger effect = higher value
[5] = GLP1 release stimulators, primary, NCI-H716, NPC library (AID 1117341;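 active = compound raises GLP1 secretion from the human gut endocrine cells, with no numeric limit stated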); details: NCI-H716 cells, at 10 µM, stronger effect = higher value
[6] = HCT116 colon cancer cell growth inhibition, primary screen, CellTiter-Glo luminescence, NPC library (AID 1117342;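 active = compounds that lower survival of HCT116 colon cancer cells in the luminescence readout, no numeric limit stated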); details: at 20 µM (top of the series)
[7] = reduced SW480 viability measured with CellTiter-Glo, NPC library, primary (AID 1117343;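 active = compounds that lower viability of the colon cancer cells in the luminescence readout, with no numeric limit stated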); details: CellTiter-Glo luminescence; at 20 µM (top of the series) unless noted
[8] = NPC library primary testing for decreased DLD-1 cell viability via CellTiter-Glo (AID 1117346;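 active = compounds that lower survival of DLD-1 colon cancer cells in the luminescence readout, no cutoff given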); details: DLD-1 viability, CellTiter-Glo luminescence; at 20 µM (top of the series)
[9] = system: Aerobactin synthetase IucA (Klebsiella pneumoniae); assay: inhibition of K. pneumoniae IucA enzyme – biochemical, Tocris library, absorbance (AID 1345561; call rule not given here;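 note: 100% = enzyme without compound and 0% = no enzyme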); details: purified IucA enzyme assay, absorbance (OD) read-out; stronger effect = lower value;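 tested at 8 µM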
[10] = viability loss in pontine glioma line – cell-based, SU-DIPG-XVII, MIPE5.0, CellTiter-Glo, qHTS, dose response (AID 1347060; cut-off not given, nearly all actives have AC50 up to about 26 µM;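 for AC50: cells exposed to compound for 48 hours before viability readout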); details: CellTiter-Glo ATP luminescence
[11] = viability loss in pontine glioma line – cell-based, SU-DIPG-XIII, MIPE4.0, CellTiter-Glo, qHTS, dose response (AID 1347061; cut-off not given, nearly all actives have AC50 up to about 37 µM;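 note: cells exposed to compound for 48 hours before readout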); details: CellTiter-Glo ATP luminescence
[12] = viability loss in pontine glioma line – cell-based, JHH-DIPG-1, MIPE4.0, CellTiter-Glo, qHTS, dose response (AID 1347062; cut-off not given, nearly all actives have AC50 up to about 27 µM;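 for AC50: cells exposed to compound for two days before readout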); details: JHH-DIPG-1 viability, CellTiter-Glo ATP luminescence
[13] = growth inhibition of DIPG cells – cell-based, MIPE5.0 library, qHTS (AID 1347068; cut-off not given, nearly all actives have IC50 up to about 30 µM); details: SU-DIPG-XXV viability
[14] = viability loss with induced miR-34 in A549 – imaging, A549 dox-inducible miR-34, nuclei and caspase counts, primary screen (AID 1347080;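 active = compounds whose cell count with miR-34 switched on is under 0.7 times the count with it off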); details: A549 miR-34 inducible, Hoechst nuclei count, 48 h
[15] = drug combination growth inhibition, ovarian cancer – cell-based, oncology-focused library, rucaparib conditional, profiling panel (AID 1508598); details: patient-derived ovarian cancer cells, CellTiter-Glo viability, 144 h, stronger effect = lower value
[16] = galactose survival enhancers in mitochondrial complex I cybrids – cell-based, galactose medium, ATP luminescence, primary screen (AID 1645843;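 active = z-score of at least 1.8 in each of two replicates, scored against plate mean and spread of sample wells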;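 note: positive z means more ATP and so rescue of galactose-driven cybrid death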); details: complex I mutant cybrid cells, 72 h, stronger effect = higher value
[17] = P. berghei load reduction in hepatocytes – cell-based, HepG2, luciferase luminescence, HepG2 viability, primary screen (AID 624349; in the data active = parasite load remaining mostly below about 12%, no sharp cut-off; inactive = mostly above about 10%;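 note: 100% = mean of DMSO negative control wells on the same plate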); details: P. berghei liver stage in HepG2, luciferase luminescence, concentration not given here; parasite load remaining: stronger effect = lower value; viability: measured here: HepG2 viability without parasites
[18] = EMT-state selective cytotoxicity in co-culture – imaging, PC-3E GFP, TEM4-18 mCherry, primary screen (AID 1345086;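 active = compounds killing one labelled cell type while sparing the other, by normalised counts and ratio limits, not self-fluorescent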;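 note: cells exposed to compound for 72 h before imaging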;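 for red/green cell ratio (normalised): normalised mesenchymal count divided by normalised epithelial count so high means epithelial killing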); details: PC-3E GFP / TEM4-18 mCherry co-culture, imaging cell counts, at 1 µM
[19] = MELAS cybrid and Rieske KO viability enhancers – cell-based, MELAS cybrids, Rieske KO mouse fibroblasts, CellTiter-Glo, primary screen (AID 1508586;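 active = mean z-score across replicates of 1.96 or higher in either the MELAS or the Rieske mutant cell line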;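 note: z relative to plate mean and SD of compound and empty wells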); details: low glucose
[20] = stronger effect = lower value, cell number ratio, induced over uninduced
[21] = measured here: relative caspase fold change +Dox/-Dox
[22] = measured here: total cells with miR-34 induction, stronger effect = lower value
[23] = measured here: total cells without miR-34 induction
[24] = MELAS cybrid survival, CellTiter-Glo 48 h, stronger effect = higher value
[25] = Rieske KO mouse fibroblast survival, CellTiter-Glo 72 h

## Nc1ncn([C@H]2C[C@H](O)[C@@H](CO)O2)c(=O)n1
[1]; at 10 µM
  nuclear beta-catenin stimulation: 7.2% (inactive)
[1]; stimulation, at 2 µM
  nuclear beta-catenin stimulation: 4.5%
[2]
  insulin secretion stimulation: -1.2% (inactive)
[3]
  viability decrease: 33.4% (inactive)
[4]
  tube area decrease: 58.1% (active)
[5]
  GLP1 secretion stimulation: 1.6% (inactive)
[6]
  inhibition of viability: 31.2% (inactive)
[7]
  viability decrease (inhibition): 53.8% (active)
[8]
  viability decrease (inhibition): 18.9% (inactive)
[9]
  remaining activity: 97% (inactive)
[10]
  outcome: inactive
[11]
  outcome: inactive
[12]
  outcome: inactive
[13]
  outcome: inactive
[14]; [20]
  fold change: 0.823 (inactive)
[14]; [21]
  fold change: 1.99
[14]; [22]
  cell count: 8200
[14]; [23]
  cell count: 9960
[15]; at 0.000305 µM, OCI-C5x cells, with rucaparib 10 µM, 100% = cells with rucaparib alone
  viability: 122% (inactive)
[15]; at 0.000305 µM, OCI-C5x cells, without rucaparib
  viability: 112% (inactive)
[15]; at 0.000305 µM, OCI-P5x cells, with rucaparib 20 µM, 100% = cells with rucaparib alone
  viability: 104% (inactive)
[15]; at 0.000305 µM, OCI-P5x cells, without rucaparib
  viability: 112% (inactive)
[15]; at 0.00122 µM, OCI-C5x cells, with rucaparib 10 µM, 100% = cells with rucaparib alone
  viability: 111% (inactive)
[15]; at 0.00122 µM, OCI-C5x cells, without rucaparib
  viability: 107% (inactive)
[15]; at 0.00122 µM, OCI-P5x cells, with rucaparib 20 µM, 100% = cells with rucaparib alone
  viability: 111% (inactive)
[15]; at 0.00122 µM, OCI-P5x cells, without rucaparib
  viability: 103% (inactive)
[15]; at 0.00488 µM, OCI-C5x cells, with rucaparib 10 µM, 100% = cells with rucaparib alone
  viability: 113% (inactive)
[15]; at 0.00488 µM, OCI-C5x cells, without rucaparib
  viability: 112% (inactive)
[15]; at 0.00488 µM, OCI-P5x cells, with rucaparib 20 µM, 100% = cells with rucaparib alone
  viability: 99.8% (active)
[15]; at 0.00488 µM, OCI-P5x cells, without rucaparib
  viability: 95.8% (active)
[15]; at 0.0195 µM, OCI-C5x cells, with rucaparib 10 µM, 100% = cells with rucaparib alone
  viability: 103% (inactive)
[15]; at 0.0195 µM, OCI-C5x cells, without rucaparib
  viability: 108% (inactive)
[15]; at 0.0195 µM, OCI-P5x cells, with rucaparib 20 µM, 100% = cells with rucaparib alone
  viability: 82.8% (active)
[15]; at 0.0195 µM, OCI-P5x cells, without rucaparib
  viability: 95.2% (active)
[15]; at 0.0781 µM, OCI-C5x cells, with rucaparib 10 µM, 100% = cells with rucaparib alone
  viability: 101% (inactive)
[15]; at 0.0781 µM, OCI-C5x cells, without rucaparib
  viability: 107% (inactive)
[15]; at 0.0781 µM, OCI-P5x cells, with rucaparib 20 µM, 100% = cells with rucaparib alone
  viability: 96.6% (active)
[15]; at 0.0781 µM, OCI-P5x cells, without rucaparib
  viability: 88.3% (active)
[15]; at 0.313 µM, OCI-C5x cells, with rucaparib 10 µM, 100% = cells with rucaparib alone
  viability: 85.8% (active)
[15]; at 0.313 µM, OCI-C5x cells, without rucaparib
  viability: 88.1% (active)
[15]; at 0.313 µM, OCI-P5x cells, with rucaparib 20 µM, 100% = cells with rucaparib alone
  viability: 84.8% (active)
[15]; at 0.313 µM, OCI-P5x cells, without rucaparib
  viability: 68.4% (active)
[15]; at 1.25 µM, OCI-C5x cells, with rucaparib 10 µM, 100% = cells with rucaparib alone
  viability: 80.4% (active)
[15]; at 1.25 µM, OCI-C5x cells, without rucaparib
  viability: 80% (active)
[15]; at 1.25 µM, OCI-P5x cells, with rucaparib 20 µM, 100% = cells with rucaparib alone
  viability: 68.8% (active)
[15]; at 1.25 µM, OCI-P5x cells, without rucaparib
  viability: 61.9% (active)
[15]; at 5 µM, OCI-C5x cells, with rucaparib 10 µM, 100% = cells with rucaparib alone
  viability: 49.1% (active)
[15]; at 5 µM, OCI-C5x cells, without rucaparib
  viability: 63.2% (active)
[15]; at 5 µM, OCI-P5x cells, with rucaparib 20 µM, 100% = cells with rucaparib alone
  viability: 57.9% (active)
[15]; at 5 µM, OCI-P5x cells, without rucaparib
  viability: 46.9% (active)
[16]
  z-score: 0.69 (inactive)

## CC(=O)NCc1c(I)c(NC(C)=O)c(I)c(C(=O)O)c1I
[17]
  parasite load remaining: 120% (inactive) and 34.8% (inactive)
  viability: 74.1% and 92.4%
[1]; at 10 µM
  nuclear beta-catenin stimulation: -1.4% (inactive)
[1]; stimulation, at 2 µM
  nuclear beta-catenin stimulation: -1.3%
[2]
  insulin secretion stimulation: -0.4% (inactive)
[3]
  viability decrease: -16.4% (inactive)
[4]
  tube area decrease: -6.1% (inactive)
[5]
  GLP1 secretion stimulation: 0% (inactive)
[6]
  inhibition of viability: -14.3% (inactive)
[7]
  viability decrease (inhibition): 27.5% (inactive)
[8]
  viability decrease (inhibition): -14.8% (inactive)
[18]; actives lie on both sides, counts scaled to control wells, 1 = unselective
  red/green cell ratio (normalised): 1.24 (inactive)
[18]; measured here: epithelial PC-3E GFP cell survival
  normalised cell number: 1.02
[18]; measured here: mesenchymal TEM4-18 mCherry cell survival
  normalised cell number: 1.27
[14]; [20]
  fold change: 0.851 (inactive)
[14]; [21]
  fold change: 1.88
[14]; [22]
  cell count: 10700
[14]; [23]
  cell count: 12600

## CCOCC(O)COc1ccc(NC(=O)CC[S+](C)C)cc1 (centres undefined)
[1]; at 10 µM
  nuclear beta-catenin stimulation: -0.1% (inactive)
[1]; stimulation, at 2 µM
  nuclear beta-catenin stimulation: -0.3%
[2]
  insulin secretion stimulation: 0.8% (inactive)
[3]
  viability decrease: -7.6% (inactive)
[4]
  tube area decrease: -11.2% (inactive)
[5]
  GLP1 secretion stimulation: -0.3% (inactive)
[6]
  inhibition of viability: 0.1% (inactive)
[7]
  viability decrease (inhibition): -6.5% (inactive)
[8]
  viability decrease (inhibition): -3.6% (inactive)
[9]
  remaining activity: 96.6% (inactive)
[10]
  outcome: inactive
[11]
  outcome: inactive
[12]
  outcome: inactive
[13]
  outcome: inactive
[14]; [20]
  fold change: 0.867 (inactive) and 0.902 (inactive)
[14]; [21]
  fold change: 0.938 and 2.11
[14]; [22]
  cell count: 8140 and 8470
[14]; [23]
  cell count: 9400 and 9390
[19]; [24]
  z-score: -0.246 (inactive)
[19]; [25]
  z-score: 0.62
[16]
  z-score: -0.075 (inactive)

## CC1=C(/C=C/C(C)=C/C=C/C(C)=C/C(=O)Nc2ccc(O)cc2)C(C)(C)CCC1
[17]
  parasite load remaining: 39.4% (inactive)
  viability: 108%
[1]; at 10 µM
  nuclear beta-catenin stimulation: 21.3% (inactive)
[1]; stimulation, at 2 µM
  nuclear beta-catenin stimulation: 39.9%
[2]
  insulin secretion stimulation: 2.3% (inactive)
[3]
  viability decrease: 98.8% (active)
[4]
  tube area decrease: 110% (active)
[5]
  GLP1 secretion stimulation: 2.4% (inactive)
[6]
  inhibition of viability: 90.4% (active)
[7]
  viability decrease (inhibition): 118% (active)
[8]
  viability decrease (inhibition): 94.3% (active)
[9]
  remaining activity: 97.3% (inactive)
[10]
  AC50: 20.9 µM (active)
[11]
  AC50: 34 µM (active)
[12]
  AC50: 2.7 µM (active)
[13]
  outcome: inactive
[19]; [24]
  z-score: 0.416 (inactive)
[19]; [25]
  z-score: 0.408
[16]
  z-score: -0.95 (inactive) and -0.72 (inactive) and -2.12 (inactive)
